Source: PubChem
In the library only some 4% were active in any assay of this set; here they are far more common.
MazF activator = activators of E. coli MazEF toxin-antitoxin RNase, primary screen, biochemical, fluorescence, uHTS | Endoribonuclease toxin MazF (Escherichia coli (strain K12)), P0AE70 | 350,000 tested, 0.32% active | activation, % at 20 µM | AID 504720, 2011 | FAM/BHQ RNA-DNA oligo cleavage fluorescence, 5 h; in the data active means activation above about 50%
Target sequence (P0AE70 whole entry, looked up): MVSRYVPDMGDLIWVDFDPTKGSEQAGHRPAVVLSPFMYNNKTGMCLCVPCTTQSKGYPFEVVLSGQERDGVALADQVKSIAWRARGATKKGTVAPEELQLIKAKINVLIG
BoNT-A LC inh2 = BoNT/A light chain protease inhibitors, primary screen, biochemical, flow cytometry, MLPCN library; Botulinum neurotoxin type A light chain protease (Clostridium botulinum A str. ATCC 3502); 360,000 tested, 0.17% active; inhibition, % at 10 µM; AID 588499, 2011; multiplex microsphere protease substrate cleavage
Anthrax LF prot = Bacillus anthracis LF protease inhibitors, primary screen, biochemical, multiplex microsphere, MLPCN library; 360,000 tested, 0.12% active; Lethal factor (Bacillus anthracis), P15917; multiplex microsphere protease cleavage assay; inhibition, % at 10 µM
VHR inh abs = VHR1 phosphatase inhibitors, primary screen, biochemical, absorbance, uHTS; Dual specificity protein phosphatase 3 (Homo sapiens), P51452; AID 1654, 2009; 290,000 tested, 0.52% active; recombinant VHR phosphatase, pNPP absorbance; inhibition, % at 13.3 µM; in the data active means inhibition above about 50%
Target sequence (P51452 whole entry, looked up): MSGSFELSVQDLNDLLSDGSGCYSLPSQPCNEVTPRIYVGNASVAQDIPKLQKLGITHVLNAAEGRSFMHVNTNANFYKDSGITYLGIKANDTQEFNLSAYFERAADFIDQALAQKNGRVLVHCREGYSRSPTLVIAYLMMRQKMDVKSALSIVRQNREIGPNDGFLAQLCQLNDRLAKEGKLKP
BoNT-F LC inh = BoNT/F light chain protease inhibitors, primary screen, biochemical, flow cytometry, MLPCN library | inhibition, % at 10 µM | AID 588497, 2011 | Botulinum neurotoxin type F light chain protease (Clostridium botulinum) | Multiplex microsphere protease cleavage assay | 360,000 tested, 0.22% active; in the data active means inhibition above about 35%, passing the limit was not always enough; inconclusive means no clear call, values can overlap the other calls
Bead autofluor = counter-screen for toxin protease inhibitors: compound fluorescence. compound autofluorescence counterscreen, microsphere flow cytometry; stronger effect = higher value. 360,000 tested, 3.1% active. fluorescence intensity (test concentration not listed). AID 624483; in the data active means fluorescence intensity above about 16000; inconclusive means no clear call, values can overlap the other calls
Hits are given with their value; - = inactive; ? = inconclusive; . = no result given. Unless noted, no stated cut-off is given here; in the data, active means inhibition above about 30%; inconclusive means no clear call, values can overlap the other calls; inactive means below that.

SMILES | MazF activator | BoNT-A LC inh2 | Anthrax LF prot | VHR inh abs | BoNT-F LC inh | Bead autofluor
Cc1oc(-c2ccc(Cl)cc2)cc1-c1nn2c(-c3ccoc3C)nnc2s1 | - | - | - | - | - | 23295
CCOc1ccc(C(=O)NCCc2cnc[nH]2)cc1 | - | - | - | - | 50 | -
COc1ccccc1-c1nnc(SCC(=O)NCc2ccco2)n1N | - | - | - | - | - | -
CC(C(=O)Nc1ccc(Br)cc1C(=O)c1ccccc1)N1CCCCC1 (centres undefined) | - | - | - | - | - | 19761
CC(=O)Nc1ccc(S(=O)(=O)NCCC(=O)OCC(=O)c2cccc(Br)c2)cc1 | - | . | . | . | . | .
CC(C)n1nnnc1-c1cc(Cl)cc(Cl)c1 | - | - | - | - | - | 23056
CCS(=O)(=O)Nc1cccc(C2=NN(S(C)(=O)=O)C(c3ccccc3)C2)c1 (centres undefined) | - | - | - | - | - | -
NC(=S)Nc1nccc(-c2cccs2)n1 | - | - | - | - | - | -
CCOc1ccc(CCNC(=O)COC(=O)Cn2cnc3c2c(=O)n(C)c(=O)n3C)cc1OCC | - | - | - | . | - | ?
Cc1ccc2[nH]c(=O)c(NC(N)=S)nc2c1 | - | - | - | - | - | 20753
CCNc1cc(O)ccc1C | - | - | - | . | - | -
CCCNc1ncccc1C(N)=O | - | - | - | - | - | -
CCc1ccc(NC(=O)CSC2=C(C#N)C(c3ccc4c(c3)OCO4)CC(=O)N2)cc1 (centres undefined) | - | - | - | . | - | -
COc1c(C)cc(C(=O)C2CCCN(C(=O)/C=C/c3ccccn3)C2)cc1C (centres undefined) | - | - | - | - | - | -
Cc1cc(C(=O)Nc2ccc3c(c2)OCO3)cs1 | - | - | - | - | - | -
CCOC(=O)c1sc(=S)n(-c2cc(OC)ccc2OC)c1N | - | - | - | - | - | -
Oc1ccccc1-c1nc(NC2CCCC2)c2ccccc2n1 | - | - | - | . | - | -
CC(=O)OC1c2c(ccc3ccc(=O)oc23)OC(C)(C)C1OC(=O)CC(C)C (centres undefined) | - | - | - | - | - | -
COc1ccc(OC)c(NC(=O)C2C3C=CC(C3)C2C(=O)NCc2ccccn2)c1 (centres undefined) | - | - | - | - | - | 21062
COc1ccc(NC(=O)c2ccc(N3CCOCC3)nc2)cc1 | - | - | - | - | - | -
CC(Cc1ccccc1)NC(=O)C1(c2ccccc2)CCOCC1 (centres undefined) | - | ? | - | - | - | 22824
CCn1c(C)cc2c(c1=O)C(c1ccccc1)C(C(=O)OC)=C(N)O2 (centres undefined) | - | - | - | - | - | 23918
Nc1ccc(/C=C/c2ccc3ncccc3c2)cc1 | - | - | - | - | - | -
COc1ccc2oc(C(=O)OCC(=O)NC3CCS(=O)(=O)C3)c(C)c2c1 (centres undefined) | - | - | - | . | - | -
Cn1cccc1C(=O)OCC(=O)c1c[nH]c2ccccc12 | - | - | - | . | - | -
SMILES | MazF activator | BoNT-A LC inh2 | Anthrax LF prot | VHR inh abs | BoNT-F LC inh | Bead autofluor
CN(c1ccc(C(=O)NCCc2ccccc2)cc1)S(C)(=O)=O | - | - | - | - | - | 20035
COc1ccc(CCNC(=O)c2c(N)n(CCN3CCOCC3)c3nc4ccccc4nc23)cc1 | - | - | - | - | - | -
CC(=O)Nc1ccc(S(=O)(=O)NCCc2ccc(S(N)(=O)=O)cc2)cc1 | - | - | - | - | - | -
OC1(c2cccc(C(F)(F)F)c2)CCNCC1 | - | - | - | - | - | 20667
CCc1ccc[n+](-c2nc3ccccc3nc2C(=C=[N-])C#N)c1 | 577.6 | - | - | - | - | -
Nc1ccc(N2CCCCC2)c2nonc12 | - | 33.2 | - | - | - | -
CCc1cccc(NC(=O)CN2C(=O)NC3(CCCCCCC3)C2=O)c1 | - | - | - | - | - | -
CC(=O)Nc1ccc(C(=O)O)cc1 | - | - | - | . | - | -
CCOC(=O)/C(C#N)=N/Nc1ccccc1OC | 65 | - | - | - | - | -
C/C(CCc1ccc2c(c1)OCO2)=N\N=C1\NC(=O)CC(C(=O)Nc2ccc(Cl)cc2)S1 (centres undefined) | - | - | - | - | - | 21037
CN(C)C(=O)/C(=C\c1ccc(-c2cccc([N+](=O)[O-])c2)o1)NC(=O)c1ccccc1 | - | - | - | - | - | -
